From PubChem
Shn3 3UTR inh = reduces Shn3 3'UTR luciferase signal in osteoblasts | inhibition, % at 12.5 µM | 360,000 tested, 0.52% active | Clone20 osteoblast Shn3 3'UTR firefly luciferase, 24 h;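 active = mean inhibition of at least 75% with every replicate also reaching 75%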
EBV LMP1 NFkB = reduces LMP1-driven NF-kappaB luciferase signal; inhibition, % at 12.5 µM; LMP1-induced NF-kappaB luciferase reporter cells, luminescence; 350,000 tested, 0.69% active; in the data active = inhibition above about 41%
MITF TRPM1 inh = inhibitors of MITF-driven TRPM1 promoter in melanoma cells | AID 488899 | inhibition, % at 12.5 µM | 330,000 tested, 0.83% active | SK-MEL-5 TRPM1 promoter luciferase, 24 h;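 active = mean inhibition across replicates of 60% or more, whatever share of single replicates reaches that level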
TROY NFkB inh = blocks TROY-dependent signaling in reporter cells; Q293 LMP1-TROYcd NF-kB luciferase reporter, 4 h; inhibition, % at 10 µM; 360,000 tested, 0.98% active; AID 1347056;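 active = compounds whose plate-normalised and pattern-corrected inhibition of the luciferase reporter signal at the single screening dose is 50% or more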
Peg3 prom inh = Peg3 promoter activity inhibition | inhibition, % at 20 µM | 360,000 tested, 1.7% active | HeLa PEG-Prom luciferase reporter, luminescence, overnight | AID 588405;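 active = inhibition of at least 50% at 20 µM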
TWEAK Fn14 block = blocks TWEAK-Fn14 interaction in a reporter cell assay | TWEAK-stimulated Fn14 reporter cells, luciferase luminescence, 8 h | 360,000 tested, 2% active | AID 1159606 | inhibition, % at 10 µM; in the data active = inhibition above about 50%
Hits are given with their value; - = inactive; ? = inconclusive; . = not tested or not shown; ! = not confirmed by another sample. An excerpt weighted towards active compounds, which were near 4.1% of everything screened.

SMILES | Shn3 3UTR inh | EBV LMP1 NFkB | MITF TRPM1 inh | TROY NFkB inh | Peg3 prom inh | TWEAK Fn14 block
Cc1ccccc1NC(=O)Nc1nc2ccc(S(C)(=O)=O)cc2s1 | - | - | - | - | - | -
COc1ccc(C2NC(=S)NC3=C2CCCC3=C2SCCS2)cc1 (stereo not drawn) | - | - | 84 | - | - | -
COc1c(Cl)cc(Cl)cc1/C=C/C(=O)c1ccc(NC(=O)c2cccs2)cc1 | - | - | 68 | - | 100 | 79
COc1cc2c(cc1OC)C(c1ccc(-c3cc(Cl)ccc3Cl)o1)=NCC2 | - | - | - | - | - | -
CCN1CCN(Cc2ccc(NC(=O)c3cc(NC(=O)N4CCNC4=O)cc(OC)c3)cc2C(F)(F)F)CC1 | - | - | - | - | 97! | -
Cc1ccc(S(=O)(=O)CCOC(=O)CNC(=O)OCc2ccccc2)cc1 | - | - | . | - | - | -
CCCCc1nnc(NC(=O)CC(=O)Nc2ccccc2C(=O)O)s1 | - | - | - | . | - | -
NC(=O)C1CCN(C(=O)c2ccc(-c3ccccc3Cl)o2)CC1 | - | - | - | - | - | -
COc1ccc(C2(c3ccc(OC)cc3)NC(=O)N(CC(=O)Nc3cc(C)ccc3OC)C2=O)cc1 | - | - | - | - | - | -
CCCN(CCC)c1ncnc2c1cnn2-c1ccc(OC)cc1 | - | - | - | 62 | - | 53
Cc1ccc(CSc2nnc(CCCCCNC(=O)OC(C)(C)C)o2)cc1 | - | - | - | - | - | -
O=C(O)c1ccccc1-c1nc(-c2ccccc2)c(-c2ccccc2)[nH]1 | - | - | - | - | - | -
Cn1c(/C(C#N)=C/c2cccc(O)c2)nc2ccccc21 | - | - | - | - | - | -
COc1ccc(C(=O)O/N=C(\N)Cc2ccc(Cl)c(Cl)c2)cc1OC | - | - | - | - | 104 | 92
COc1ccc(CNc2ncnc3c2[nH]c2ccccc23)cc1 | 89 | . | . | - | - | -
O=C(NCc1nc2ccccc2[nH]1)C1=C[C@@H](c2csc3ccccc23)C[C@@H](OCc2ccc(CO)cc2)O1 | - | - | - | - | - | 57
CC(Nc1ccc2ccccc2c1)C(=O)N/N=C/c1ccncc1 (stereo not drawn) | - | - | - | - | - | -
O=C1NC(=S)N/C1=C/c1cccc([N+](=O)[O-])c1 | - | - | - | - | - | -
CC(C)(C)C(=O)Nc1ccc(Sc2ccc([N+](=O)[O-])cc2)cc1 | - | - | - | - | - | 51
COc1ccc(-c2cc3c(nn2)-c2ccccc2C3=O)cc1 | - | 52 | 72 | 59 | 80 | 92
O=C(CN(C(=O)c1ccc(Cl)cc1)C1CCCCC1)Nc1ccc(Cl)c([N+](=O)[O-])c1 | - | - | - | - | - | 51
C/C(=N\NC(=O)c1ccc(CSc2nc(C)cc(C)n2)cc1)c1ccco1 | - | - | - | - | - | -
COC(=O)[C@@H](NC(=O)N1CCC(Cc2ccccc2)CC1)C(C)C | - | - | - | - | - | -
COc1cc2c(cc1OC)C(c1ccc(Cl)cc1)=NCC2 | - | - | - | - | - | -
CC(C)Cn1c(-c2ccc(F)cc2)n[nH]c1=S | - | - | - | . | - | 65
SMILES | Shn3 3UTR inh | EBV LMP1 NFkB | MITF TRPM1 inh | TROY NFkB inh | Peg3 prom inh | TWEAK Fn14 block
COc1cccc(N=c2oc3ccc(OC)cc3cc2-c2nc3ccccc3[nH]2)c1 | - | - | - | - | - | 62
CN(C(=O)c1ccc(S(=O)(=O)c2cccc(Cl)c2)c([N+](=O)[O-])c1)C1CCCCC1 | - | - | - | 56 | - | 92
O=C(OCc1nc2ccc(Cl)cc2n1CCO)c1ccc(O)cc1 | - | - | - | 76.6 | - | 66.6
O=C1NC(Cc2ccc(O)cc2)c2nc3ccc(Cl)cc3c(=O)n2-c2cc3ccccc3cc21 (stereo not drawn) | - | - | . | - | 61 | -
Cn1nc(C(=O)NCc2ccccc2)c2c1-c1ccccc1S(=O)(=O)C2 | - | - | - | - | - | -
COC(=O)C1=C(C)N(Cc2ccccc2)C(=NCc2ccc(OC)cc2)N[C@H]1c1cccc(F)c1 | ? | - | ? | - | 102 | -
CC(C)C[C@@H](CO)N(Cc1ccccc1)S(=O)(=O)N(Cc1ccccc1)[C@@H](CO)CC(C)C | 90 | - | - | 53 | 85 | -
COc1ccc(/C=C/CN2CCN(Cc3ccccc3)C(CCO)C2)cc1 (stereo not drawn) | - | 51.2 | - | - | - | -
COc1cc2nc(N3CCN(C(=O)[C@H]4COc5ccccc5O4)CC3)nc(N)c2cc1OC | - | - | - | - | - | -
CCCCN1CC(=O)N2[C@H]3c4cc(C)ccc4OC[C@@H]3[C@H](C(=O)OCC)[C@]2(C)C1=O | - | - | - | - | - | -
